Screening results: PubChem BioAssay, National Center for Advancing Translational Sciences (NCATS)
SMN2 splice enh: increases expression of the SMN2 splice variant. HEK293 SMN2-luciferase splicing reporter, luminescence, 30-36 h. Potency, µM (top dose mostly 46.1 µM), for the others: top-dose activity change, positive = activation, actives largely listed as activators. AID 1458. 210,000 compounds, 2.8% hits; also: % of control where 0% means no effect; nearly all actives have a fitted effect of over 55% in size
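HEK293 cells carry an SMN2 […]–luciferase reporter in which exon 7 inclusion puts luciferase in frame. Cells were plated 10-12 h before compound addition, then incubated 30-36 h at 37C. ONE-Glo luminescence was read; sodium butyrate at 4.5 mM final served as control.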
ELG1 DNA repair: inhibitors of ELG1-dependent DNA repair in HEK293T cells. 330,000 compounds, 2.3% hits. Potency, µM (titrated, usually from 46.1 µM), without a hit: top-dose activity change, negative = inhibition, hits mostly inhibitors. AID 504467. HEK293T ELG1-luciferase reporter, luminescence, 16 h; DNA damage induced by 5-fluorouridine; also: % is scaled to controls: 0 for no effect and ±100 for the full control effect; nearly all actives have a fitted effect of over 55% in size
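Quantitative HTS, concentration-response format. 2,000 cells/well co-treated with 5-fluorouridine and compound, 16 hr in 5% CO2 at 37 °C; ONE-Glo luminescence read after 30 min.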
ELG1 genotox: inducers of genotoxicity in HEK293T ELG1-luciferase cells; Potency, µM (top dose mostly 46 µM), for the others: at the top dose activity change, positive = activation, most hits filed as activators; HEK293T ELG1-luciferase reporter, luminescence, 16 h; 330,000 compounds, 1.3% hits; also: % of control where 0% means no effect; nearly all actives have a fitted effect of over 60% in size
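Genotoxicity was scored as increased ELG1-luciferase reporter signal, measured by ONE-Glo luminescence (30 min, room temperature). Compound or vehicle exposure of the HEK293T reporter cells lasted 16 hr at 37°C.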
NPC1 promoter act: activates the NPC1 promoter; 320,000 compounds, 2.4% hits; Potency, µM (doses to about 9.22 µM), inactives show at the top dose activation, most hits filed as activators; Huh7 NPC1 promoter luciferase reporter, 24 h; also: % of control where 0% means no effect; nearly all actives have a fitted effect of over 60% in size
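Huh7 cells stably carrying NPC1 promoter–luciferase, plated in Opti-MEM with 10% FBS for 2 h, were exposed to compound in DMSO for 24 h at 37 °C; luciferase reagent was added for 10 min and luminescence read.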
Rab9 prom act: activates the Rab9 promoter | Huh7 Rab9 promoter-luciferase reporter, luminescence, 24 h | Potency, µM (doses to about 9.22 µM), for inactives: at the highest dose activation, negative = inhibition, hits mostly activators | 320,000 compounds, 2.8% hits; also: % of control where 0% means no effect; nearly all actives have a fitted effect of over 60% in size
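Huh7 cells stably carrying Rab9 promoter–luciferase reporter, plated 1500 cells/well, compound added after 2 h and incubated 24 h at 37 °C; luciferase luminescence then read after 10 min with detection reagent.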
FLuc modulator: inhibits or activates purified firefly luciferase, miR-21 counter-screen. P08659. purified FLuc, Km substrates, luminescence inhibition. Potency, µM (series often up to 57.5 µM), without a hit: top-dose activity change, negative = inhibition, usual class: inhibitors. 360,000 compounds, 6.9% hits. AID 588342;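 also: plate controls were vehicle for no effect and reference inhibitor for full effect; nearly all actives have a fitted effect of over 55% in size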
Target sequence (P08659 whole entry, looked up): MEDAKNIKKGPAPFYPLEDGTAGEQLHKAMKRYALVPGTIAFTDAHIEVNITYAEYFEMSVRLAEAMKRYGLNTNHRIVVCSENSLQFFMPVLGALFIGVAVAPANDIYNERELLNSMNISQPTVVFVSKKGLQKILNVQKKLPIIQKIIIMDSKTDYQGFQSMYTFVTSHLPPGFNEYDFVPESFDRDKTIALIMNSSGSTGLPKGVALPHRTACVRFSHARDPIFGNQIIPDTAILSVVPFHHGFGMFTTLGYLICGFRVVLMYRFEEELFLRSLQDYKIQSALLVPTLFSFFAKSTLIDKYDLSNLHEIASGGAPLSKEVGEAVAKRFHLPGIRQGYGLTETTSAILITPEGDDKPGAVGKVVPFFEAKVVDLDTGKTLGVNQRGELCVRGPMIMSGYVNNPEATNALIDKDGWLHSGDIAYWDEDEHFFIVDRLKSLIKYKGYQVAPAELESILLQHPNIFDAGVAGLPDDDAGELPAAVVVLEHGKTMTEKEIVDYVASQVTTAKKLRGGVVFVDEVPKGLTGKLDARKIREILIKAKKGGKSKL
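Biochemical qHTS of compounds, final roughly 60 µM downward over six points, against 10 nM purified firefly luciferase using Km concentrations of substrates (10 uM D-luciferin, 10 uM ATP) in Tris acetate pH 7.5 buffer; luminescence output.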
* marks the source's active call; other numbers are inactive results; ? = inconclusive; · = no result shown; [ ] = dose if it differs, or a comment. An excerpt weighted towards active compounds, which were near 9.2% of everything screened. Calls follow the shape of the dose curve; as a rule, active = well fitted curve in the direction sought with a large enough effect; inconclusive = small, poorly fitted or top-dose-only effect, or another doubt; inactive = no such curve, though single readings can be large; an effect the other way counts as inactive or inconclusive. Potency is read from the fitted curve at half-maximal effect.

SMILES	SMN2 splice enh	ELG1 DNA repair	ELG1 genotox	NPC1 promoter act	Rab9 prom act	FLuc modulator
COc1ccc(N2CCN(c3ncnc4c3[nH]c3ccccc34)CC2)cc1	-72%	·	·	·	·	-3%
COc1ccc(CCn2c(N)c(C(=O)NCc3ccco3)c3nc4ccccc4nc32)cc1OC	-7%	10µM*	-11%	8%	-1%	-18%
COCc1nc2oc3ccc(C)cc3c(=O)c2cc1C(=O)OC	·	?	?	?	1.8µM*	11µM*
Cn1c(N)c(C(=O)N/N=C/c2ccccc2)sc1=S	·	7%	4%	-1%	3%	0%
COc1ccc(OC)c(CNC(=O)c2cc3c(-c4ccc(OC)c(OC)c4)nn(C)c3s2)c1	29%	·	·	·	·	3%
O=c1c(-c2ccc(F)cc2)nc2cnc(N3CCOCC3)nc2n1C[C@H]1CCCO1	3%	·	·	·	·	·
COc1cc(/C=C2\SC(=O)N(CCNC(=O)c3c(C)noc3C)C2=O)cc(OC)c1OC	·	18µM*	-1%	·	·	·
CCOc1ccc(CC(=O)Nc2c(C(=O)c3ccc(F)cc3)oc3ccccc23)cc1OCC	9%	·	·	·	·	1%
Nc1c(NCc2ccccc2F)c(=O)[nH]c(=O)n1Cc1ccccc1	-16%	10%	2%	2%	-6%	21µM*
O=C(NCSc1ccccc1)c1ccccc1	·	?	?	2.5µM*	1.4µM*	11µM*
CC(=O)c1ccc(Nc2nc(N3CCOCC3)nc(N3CCOCC3)n2)cc1	·	-24%	5%	9%	18%	?
Cc1ccc(-n2c(C)cc(/C=C3/SC(=O)N(CC(=O)N4CCOCC4)C3=O)c2C)nc1	·	?	?	?	?	1.5µM*
Cc1ccc(-c2nnc(N(C)C(=O)c3cccnc3)s2)cc1	27%	?	17%	3.2µM*	3.5µM*	8.5µM*
CCOc1ccc(/C=C2\SC(=S)N(CCC(=O)Nc3cccc(C(=O)O)c3)C2=O)cc1	·	25%	?	29%	?	2.1µM*
O=C(Cn1nnc2ccccc21)NCc1ccccc1	11µM*	?	7.3µM*	2.2µM*	3.2µM*	13µM*
COc1ccc(NC(=O)c2ccccc2O)c(OC)c1	?	?	11µM*	?	3.2µM*	9.5µM*
Cc1occc1C(=O)N/N=C/c1cccs1	25%	?	11%	?	?	?
Fc1cnc(N/N=C/c2ccc(-c3ccc(Br)cc3)o2)nc1N1CCOCC1	·	12µM*	-25%	-1%	-10%	?
Nc1ccc(C(=O)OCc2nc3c(ccc4ccccc43)[nH]2)cc1	154%	?	?	25%	?	13µM*
CC(=O)c1ccc(NC(=O)COc2ccccc2C(=O)Nc2ccccc2)cc1	·	?	-17%	13%	12%	?
COc1ccc2nc(-n3c(C)ccc3C)sc2c1	2%	?	14%	6%	2%	-2%[2.3 µM]
COc1ccc(-c2nc(-c3ccccc3)c(NC(C)C)o2)cc1	6%	·	·	·	·	·
O=C(Nc1nccs1)c1ccc(Br)c(S(=O)(=O)N2CCOCC2)c1	-49%	21µM*	-4%	0%	-2%	-18%
CC(C)(CNC(=O)c1ccc(S(=O)(=O)Nc2ccc(Cl)cc2)cc1)N1CCOCC1	·	-1%	1%	-4%	-2%	-1%
Cc1ccc(N/C=C/C(=O)c2ccco2)c(O)c1	·	?	3.7µM*	3.2µM*	1.8µM*	0.76µM*
